Source: PubChem BioAssay (National Center for Advancing Translational Sciences (NCATS))
Pf Dd2 growth – blocks in vitro growth of P. falciparum Dd2; actives 4.3% (n = 120,000); AID 1347417; Potency, µM (highest dose often 28.9 µM), usual class: inhibitors; P. falciparum Dd2 growth, SYBR Green, 72 h; active means well fitted inhibition curve with a large enough effect; further: nearly all actives have a fitted effect of over 65% in size
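Readout: SYBR Green fluorescence, 485 nm excitation, 535 nm emission, after ~16 h lysis at 37C. Before that, Dd2-infected red cells (2.5% hematocrit) grew 72 h with compound, 29 uM top final concentration.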
Each line names hits and unclear results; the compound was inactive in the other large screens; ! = not active in a repeat. Many of the other results were omitted from the sample, so hits are more common in it than they were.

Cc1ccc(OC(=O)CSc2nnc(-c3cccs3)o2)c(C)c1	none
CN(CCO)C[C@@H]1CN(C(=O)c2ccc3c(c2)CCC3)C[C@@H]1CO	none
C=CCC1(CO)CCCN(CCOc2ccc(C)cc2Cl)C1 (stereo not drawn)	Pf Dd2 growth 8.9µM
CCn1c(C2CCCN(Cc3c(C(=O)O)[nH]c4ccc(C)cc34)C2)n[nH]c1=O (stereo not drawn)	none
Cc1nnc2n1CCC(NC(=O)c1cc(C3CC3)[nH]n1)CC2 (stereo not drawn)	none
CCOc1ccc(NC(=O)Cn2cc(C(=O)c3ccco3)c3ccccc32)cc1	none
COCCNC(=O)[C@@H]1CCC[C@@H](NC(C)=O)CN(C)C(=O)C1	none
COc1cccc2c1OCC(CNC(=O)c1sc(C)nc1C)C2 (stereo not drawn)	none
COc1cc(=O)n2c(c1C(=O)Nc1cccc(C)c1)CCCC2	none
CCN(CC)C(=O)C1CCN(S(=O)(=O)c2ccc3c(c2)CCCN3C(C)=O)CC1	none
Cc1oc2c(c1C(=O)N1CCCCCC1)CN(Cc1cccc(F)c1)CC2	Pf Dd2 growth 4µM
COc1cccc(Nc2ccc3c(n2)C(C)(C(=O)NCCc2cnc[nH]2)CN(C)C3)c1 (stereo not drawn)	none
CCOc1ccc(CCNc2ncnc3onc(-c4ccc(F)cc4)c23)cc1OCC	none
COc1cccc(C(=O)Nc2nc(-c3ccc(Br)cc3)ns2)c1	none
CC(C)(C)OC(=O)N1CCC(c2c(C(=O)NCCN3CCC(Cc4ccccc4)CC3)cnn2-c2ccccc2)CC1	Pf Dd2 growth 2.82µM
COc1cc2nc(SCC(=O)Nc3ccc(F)cc3)n3nc(CCn4c(C)nc5ccccc54)nc3c2cc1OC	none
CS(=O)(=O)N1CCCC1C(=O)Nc1ccc(-c2cccc(F)c2)cc1 (stereo not drawn)	none
O=C(NC1CCCC1)c1ccc(-c2ccc(N3CCCCC3)nc2)cc1	none
CCOc1ccc(C2=NC(c3cccs3)=Nc3ccc(CC)cc3N2)cc1OCC	Pf Dd2 growth 8.9µM
CCOc1ccccc1NC(=O)c1c(NCc2sccc2C)sc2c1CCC(C)C2 (stereo not drawn)	Pf Dd2 growth 5.6µM
CC1=C[C@@H](CN2CCOCC2)[C@H](C(C)C)C[C@H]1Cc1nnc(-c2ccccc2)o1	none
CCC1CCCCN1C(=O)CSc1nc2c([nH]c3ccccc32)c(=O)n1-c1cccc(OC)c1 (stereo not drawn)	none
O=C(O)c1cccc(-c2cnccn2)c1	none
CC1CCCCN1Cc1nc2c(c(=O)n(C)c(=O)n2C)n1Cc1ccc(Br)cc1 (stereo not drawn)	none
CS(=O)(=O)c1oc(-c2ccc(F)cc2)nc1S(=O)(=O)c1ccc(Cl)cc1	none
O=C(c1ccco1)N(Cc1cccnc1)c1nc2c(F)cc(F)cc2s1	none
COc1ccc(C2Cn3nnc(-c4nc(-c5ccc(C(F)(F)F)cc5)no4)c3CO2)cc1 (stereo not drawn)	none
COc1ccc(-c2cc(C(F)(F)F)nc(SCC(=O)NCCc3ccccc3)n2)cc1	none
COc1ccc(-c2noc([C@@H]3Cc4nc[nH]c4CN3Cc3cccs3)n2)cc1	none
Cc1ccccc1OCCSc1nc2ccc(NC(=O)c3cccs3)cc2s1	Pf Dd2 growth 1.1µM
C[C@H]1[C@@H]2[C@@H](O)C([C@H](C)C(=O)NC3CC3)CC[C@@]2(C)CC[C@@H]1NC(=O)c1cnccn1 (stereo partly drawn)	none
CC(C)(C)OC(=O)N1CCC(c2c(C(=O)NCCN3CCOCC3)cnn2-c2cccc(Cl)c2)CC1	Pf Dd2 growth 10µM
O=[S+]([O-])(c1cccs1)N1CCc2nc(C3CC3)nc(-c3ccc(Cl)cc3)c2CC1	Pf Dd2 growth 4µM
O=C(Nc1ccc(Cl)cc1)c1nc2c(o1)CCN(Cc1ccccc1)CC2	none
O=C(NC1CCCCC1)N[C@H]1CCN2C(=O)c3ccccc3NC(=O)[C@H]12	none
COCCN(Cc1ccco1)C(=O)c1cc2c(=O)[nH]c3ccc(C)cc3c2s1	none
CCCCNC(=O)C1CCN(S(=O)(=O)c2ccc3c(ccn3CC)c2)CC1	none
CCCNC(=O)N1CC(Oc2ccccc2-c2nc(CCOC)no2)C1	none
COc1ccc2c(c1)c(CC(=O)Nc1cc(C)cc(C)c1)c(C)n2C(=O)c1ccc(Cl)cc1	none
CCC(=O)N1CCc2cc(CNC(=O)Cc3ccc(OC)c(OC)c3)ccc21	none
CCOc1ccc(CN2CCCC(CCC(=O)Nc3ccccc3F)C2)cc1CO (stereo not drawn)	none
Cc1ccc(-c2csc(-c3c(N)c(C(=O)c4ccc5c(c4)OCO5)n4ccccc34)n2)cc1C	none
COc1ccccc1N1CCN(C(=O)CCS(=O)(=O)c2cc(Br)cc3c2N(C(=O)C2CC2)CC3)CC1	Pf Dd2 growth 10µM
Cc1ccc(Cl)cc1N1CCN(C(=O)Cn2cnc3onc(-c4ccc(F)cc4)c3c2=O)CC1	none
CCOc1ccc(CNC(=O)c2ccc3oc(=O)n(Cc4ccccc4)c3c2)cc1	none
Cc1ccc(OC2CN(C(=O)c3ccc(F)cc3)C2)cc1C	none
CCN1C(=O)c2ccccc2S(=O)c2ccc(C(=O)N3CCN(c4ccccc4)CC3)cc21 (stereo not drawn)	none
CCOc1ccc(CN2C(=O)c3ccccc3Sc3ccc(C(=O)NCc4ccc(C)cc4)cc32)cc1	Pf Dd2 growth 12.6µM
